Compounds without any hit were thinned out: in the full panel of roughly 83,000, 20% have a hit.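 Growth was measured after 48 h exposure to one concentration of compound in 96-well plates. Values under 10 count as active.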 Calls of active or inactive are those of the source.
Key:
Test in all cases: NCI-60 one-dose screen, 48 h (100 = growth as untreated, 0 = no growth, -100 = all killed)
Conditions in all cases: 10 µM unless noted
SK-MEL-2 melanoma = tested on: SK-MEL-2 melanoma
EKVX NSCLC = tested on: EKVX NSCLC
SN12C renal = tested on: SN12C renal
UO-31 renal = tested on: UO-31 renal
TK-10 renal = tested on: TK-10 renal
ACHN renal = tested on: ACHN renal
CAKI-1 renal = tested on: CAKI-1 renal
A498 renal = tested on: A498 renal
CCRF-CEM leukemia = tested on: CCRF-CEM leukemia
MOLT-4 leukemia = tested on: MOLT-4 leukemia

Measured: growth

Cn1ccc(=Nc2ccc(NC(=O)c3ccc(N=c4ccn(C)c5ccc([N+](=O)[O-])cc45)cc3)cc2)cc1
inactive: SK-MEL-2 melanoma 91.1% | EKVX NSCLC 77.5% | SN12C renal 45.3% | UO-31 renal 82.6% | TK-10 renal 122% | ACHN renal 99.2% | CAKI-1 renal 113% | A498 renal 97.6% | CCRF-CEM leukemia 89.2% | MOLT-4 leukemia 126%

CC1=CC(=O)C=CC1(C)C(Cl)(Cl)Cl (stereo not given)
inactive: SK-MEL-2 melanoma 87.5% | EKVX NSCLC 100% | SN12C renal 88.8% | UO-31 renal 92% | TK-10 renal 80.2% | ACHN renal 97.3% | CAKI-1 renal 104% | A498 renal 87.6% | CCRF-CEM leukemia 94.9% | MOLT-4 leukemia 93.9%

CN(C)c1ccc2cc3c(cc2c1)Oc1ccccc1N3.[Cl][Zn][Cl]
active: UO-31 renal 5.78%
inactive: SK-MEL-2 melanoma 89.5% | EKVX NSCLC 89.9% | SN12C renal 89.3% | TK-10 renal 77.4% | ACHN renal 70.9% | CAKI-1 renal 54.2% | A498 renal 115% | CCRF-CEM leukemia 31.4% | MOLT-4 leukemia 24.7%

CN(C)c1ccc(/C=C/c2ccnc3ccccc23)cc1
inactive: EKVX NSCLC 22.4% | SN12C renal 36.2% | UO-31 renal 50.2% | TK-10 renal 59.5% | ACHN renal 47.4% | CAKI-1 renal 45.7% | A498 renal 62% | CCRF-CEM leukemia 51.1% | MOLT-4 leukemia 33.1%
active: SK-MEL-2 melanoma -5.02%

O=C1c2ccccc2C(=O)c2c(O)c(Cl)cc(O)c21
inactive: SK-MEL-2 melanoma 124% | EKVX NSCLC 98.3% | SN12C renal 96.5% | UO-31 renal 79.8% | TK-10 renal 89.4% | ACHN renal 92.1% | CAKI-1 renal 95.1% | A498 renal 91% | CCRF-CEM leukemia 64.3% | MOLT-4 leukemia 75.9%

CC12CCC(O)CC1=CCC1C2CCC2(C)C3=NN=CC3CC12 (stereo not given)
inactive: SK-MEL-2 melanoma 118% | EKVX NSCLC 81.9% | SN12C renal 105% | UO-31 renal 105% | TK-10 renal 108% | ACHN renal 97.7% | CAKI-1 renal 127% | A498 renal 124% | CCRF-CEM leukemia 91% | MOLT-4 leukemia 83.8%

COc1ccc(/C=C2/C(=O)ON=C2C)cc1
inactive: SK-MEL-2 melanoma 96% | EKVX NSCLC 109% | SN12C renal 95.6% | UO-31 renal 99% | TK-10 renal 96.5% | ACHN renal 118% | CAKI-1 renal 102% | A498 renal 100% | CCRF-CEM leukemia 105% | MOLT-4 leukemia 107%

O=C1Nc2ccc(Br)cc2C1=O
inactive: SK-MEL-2 melanoma 117% | EKVX NSCLC 101% | SN12C renal 97% | UO-31 renal 78.9% | TK-10 renal 131% | ACHN renal 101% | CAKI-1 renal 100% | A498 renal 107% | CCRF-CEM leukemia 93.5% | MOLT-4 leukemia 95.9%

COc1ccc2c(c1OC)OCC(CN(C)C)C2=O (stereo not given)
inactive: SK-MEL-2 melanoma 112% | EKVX NSCLC 99.4% | SN12C renal 98.5% | TK-10 renal 90.7% | ACHN renal 54.2% | CAKI-1 renal 94.4% | A498 renal 104% | CCRF-CEM leukemia 60% | MOLT-4 leukemia 61.1%
active: UO-31 renal -72.5%

CCCOS(=O)(=O)c1ccccc1
active: CCRF-CEM leukemia 6.52%
inactive: SK-MEL-2 melanoma 114% | EKVX NSCLC 110% | SN12C renal 103% | UO-31 renal 83.3% | TK-10 renal 102% | ACHN renal 102% | CAKI-1 renal 91.8% | A498 renal 100% | MOLT-4 leukemia 107%

Fc1ccc(NCCS)cc1
inactive: SK-MEL-2 melanoma 102% | EKVX NSCLC 101% | SN12C renal 97.9% | UO-31 renal 84.7% | TK-10 renal 106% | ACHN renal 105% | CAKI-1 renal 110% | A498 renal 101% | CCRF-CEM leukemia 96.6% | MOLT-4 leukemia 95.3%

Cc1cc2cccnc2c2ncccc12
inactive: EKVX NSCLC 40.2% | SN12C renal 22.4% | UO-31 renal 27% | TK-10 renal 11.9% | ACHN renal 18.2% | CAKI-1 renal 12.6% | A498 renal 23.6%
active: SK-MEL-2 melanoma 6.1% | CCRF-CEM leukemia -11.8% | MOLT-4 leukemia 5.73%

— PubChem BioAssay (NCI)
